From PubChem
The list is not random: actives were taken first. Their share in the collection is about 2.6%.
AmpC nodet inh: blocks E. coli AmpC beta-lactamase in absence of detergent. P00811. AmpC nitrocefin hydrolysis, absorbance 480 nm, no detergent. Potency, µM (highest dose often 28.7 µM), inactives show at the top dose activity change, negative = inhibition. 1.8% of 71,000 active. AID 585; note: % of control where 0% means no effect
Target sequence (P00811 whole entry, looked up): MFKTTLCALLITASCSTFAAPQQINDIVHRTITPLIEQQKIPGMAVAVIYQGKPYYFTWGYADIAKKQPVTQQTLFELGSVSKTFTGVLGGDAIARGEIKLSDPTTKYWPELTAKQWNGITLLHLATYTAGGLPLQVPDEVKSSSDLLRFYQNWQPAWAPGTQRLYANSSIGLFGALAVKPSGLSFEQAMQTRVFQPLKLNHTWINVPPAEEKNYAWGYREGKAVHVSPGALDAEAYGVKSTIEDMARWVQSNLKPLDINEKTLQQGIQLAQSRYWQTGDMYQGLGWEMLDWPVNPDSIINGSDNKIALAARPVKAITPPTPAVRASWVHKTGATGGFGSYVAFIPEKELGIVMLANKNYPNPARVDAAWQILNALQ
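AmpC in 20 mM phosphate buffer pH 7.0 was preincubated 15 min at room temperature with compounds. Nitrocefin (800 uM stock) was then added and hydrolysis followed at 480 nm every 20 s for 4 min.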
Anthrax LT inh: blocks cellular internalization of anthrax lethal toxin | Cells, anthrax lethal toxin internalization, FRET ratio (460/530) | Potency, µM (top dose mostly 40 µM), inactives show top-dose activity change, negative = inhibition, most hits filed as inhibitors | 0.67% of 70,000 active; note: % is set by controls: 0 for no effect and ±100 for the full control effect; nearly all actives have a fitted effect of over 50% in size
SmPrx2 inh: inhibitors of Schistosoma mansoni peroxiredoxin 2; Potency, µM; AID 448; S. mansoni Prx2 activity coupled to TGR/GSH (TGR is thioredoxin glutathione reductase), NADPH fluorescence loss, qHTS; 0.07% of 65,000 active
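Coupled assay in which S. mansoni TGR passes NADPH reducing equivalents via glutathione to Prx2, which reduces H2O2. Compounds were preincubated 15 min at room temperature with 25 nM TGR/50 nM Prx2 mix. Kinetic NADPH fluorescence loss (ex 365/em 450 nm) was monitored.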
AmpC det inh: inhibitors of E. coli AmpC beta-lactamase with detergent; P00811; purified AmpC, nitrocefin hydrolysis with detergent; Potency, µM (titrated, usually from 28.7 µM), without a hit: at the highest dose activity change, negative = inhibition; 0.09% of 71,000 active; AID 584; active = well fitted curve in the direction sought with a large enough effect; inconclusive = small, poorly fitted or top-dose-only effect; note: % is set by controls: 0 for no effect and ±100 for the full control effect
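E. coli AmpC (5.3 nM) in 20 mM phosphate pH 7.0 with 0.01% Triton X-100, preincubated 15 min RT with compound; nitrocefin (2 uL of 800 uM stock) hydrolysis followed by 480 nm absorbance every 20 s over 4 min.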
The depositor's hits bear a star; u = inconclusive; x = no result given; ! = a repeat was not active; [ ] = dose if it differs, or a comment. Unless noted, calls come from the whole dose curve. Potency is the fitted concentration of half-maximal effect.

SMILES | AmpC nodet inh | Anthrax LT inh | SmPrx2 inh | AmpC det inh
CCCc1c(-c2ccc(O)cc2)nn(-c2ccc(O)cc2)c1-c1ccc(O)cc1 | 7.94µM*! | u | >57 | -6.6%
CCc1cccc(NC2c3ccccc3C(=O)N2c2cccnc2)c1 (configuration not stated) | 3.98µM*[single pt active] | -3.3% | >57 | 9.3%
Cc1noc(C)c1S(=O)(=O)N1CCCC(C(=O)Nc2ccc(Cl)cn2)C1 (configuration not stated) | 10.9% | -2.3% | >57 | -4.4%
O=C(c1ccc(N2CCCCS2(=O)=O)cc1)N1CCN(c2ccc(N3CCOCC3)nn2)CC1 | 3.98µM*[single pt active] | -10.0% | >57 | 12.2%
COc1ccccc1OCC(=O)Nc1oc(-c2ccccc2)c(-c2ccccc2)c1C#N | -17.4% | -24.3% | >57 | -2.1%
O=C(O)Cn1c(=O)oc2cc(S(=O)(=O)N3CCOCC3)ccc21 | -2.0% | 0.6% | >57 | 7.5%
CCN1CCCC1CNC(=O)c1cc2c(-c3cccc(OC)c3)nn(C)c2s1 (configuration not stated) | 55.3% | 15.8µM* | >57 | -3.3%
CC[C@H](C(=O)[C@H](C)[C@H](O)[C@H](C)CCc1ccc(C)c(O)c1C(=O)O)[C@H]1O[C@](CC)([C@@H]2CC[C@@](O)(CC)[C@H](C)O2)C[C@H]1C | 10.7%[12.8 µM] | 0.316µM* | >57 | -3.0%[12.8 µM]
O=C(Oc1cc2oc(=O)c3c(c2cc1Cl)CCCC3)c1ccco1 | -6.6% | u | 18.7* | 6.9%
Nc1nnc(COc2ccc(Br)cc2Br)s1 | -23.1% | 1.8% | >57 | -8.0%
COc1ccccc1S(=O)(=O)Cc1ccc(C(=O)NCCN2CCCC2)o1 | 1.7% | -1.4% | >57 | -0.3%
O=C(CSc1nc2ccccc2s1)c1sc2sc3ccccc3[n+]2c1O | 3.98µM*[single pt active] | u | >57 | -6.8%[5.75 µM]
O=[As](O)(O)c1ccc(NCc2ccccc2)cc1 | -3.7%[5.75 µM] | -6.8%[8 µM] | >57 | -1.7%[5.75 µM]
O=C(Cn1ncc2c(=O)oc3ccccc3c21)N1CCCN(Cc2ccccc2F)C1 | 3.98µM*[single pt active] | -13.2% | >57 | 24.0%
CN1C[C@@H](O)[C@@H](O)[C@@H](O)[C@@H]1CO | -3.1% | 0.2% | >57 | 0.4%
CCC(C)NC(=O)CCS(=O)(=O)c1ccc2c(c1)n(C)c(=O)c(=O)n2C (configuration not stated) | 3.98µM*[single pt active] | -7.7% | >57 | 12.8%
O=c1c(-c2ccc(F)cc2)nc2cnc(N3CCNCC3)nc2n1Cc1ccc(F)cc1 | 121.0% | u | >57 | 15.0%
O=C(NCCN1CCOCC1)N1CCOCC1 | -16.9% | -1.0% | >57 | 1.5%
CCN1CCCC1CNC(=O)c1cc2c(-c3ccc(Cl)cc3)nn(C)c2s1 (configuration not stated) | 3.98µM*[single pt active] | 3.98µM* | >57 | 13.8%
CCC(C)NC(=O)c1ccc(CS(=O)(=O)c2ccc(OC)cc2)o1 (configuration not stated) | 3.98µM*[single pt active] | -7.4% | >57 | 12.0%
O=P(O)(OP(=O)(O)c1ccccc1)c1ccccc1 (tested in a mixture with another compound) | -3.7%[5.75 µM] | u | >57 | -0.1%[5.75 µM]
COc1ccccc1NC(=O)Cn1c(=O)n2nc(C)nc2c2ccccc21 | 26.4% | -2.9% | >57 | 6.7%
CCOC(=O)c1ccccc1NC1c2ccccc2C(=O)N1c1ccc(C)cn1 (configuration not stated) | 3.98µM*[single pt active] | u | >57 | 13.4%
N[C@@H](Cc1c[nH]c2ccccc12)C(=O)NCC(=O)O | -9.3% | -2.6% | >57 | -2.7%
CN1CCN(c2ncc3nc(-c4cccc(C#N)c4)c(=O)n(Cc4ccc(F)cc4)c3n2)CC1 | 142.9% | u | >57 | 1.9%
SMILES | AmpC nodet inh | Anthrax LT inh | SmPrx2 inh | AmpC det inh
COc1c2c(nc3ccccc13)O[C@@H]([C@@](C)(O)CO)C2 | 6.5% | 7.6% | >57 | -2.1%
O=c1c2ccccc2sn1-c1cc(S(=O)(=O)N2CCOCC2)ccc1N1CCOCC1 | 99.2% | 0.159µM* | >57 | -3.6%
Cc1ccc2cc(C#N)c(SCC(=O)NCc3ccco3)nc2c1 | -24.4% | -16.9% | >57 | 6.7%
c1ccc(Cn2nnnc2C(c2ccccc2)N2CCN(c3nc4ccccc4s3)CC2)cc1 (configuration not stated) | 1.7% | -8.6% | >57 | 25.4%
Cc1ccc(-c2nc(NC(=O)CSc3nnc4scc(-c5ccccc5)n34)ns2)cc1 | 3.98µM*[single pt active] | u | >57 | 25.8%
C1C[C@@H]2CN(CCCN3CCOCC3)[C@@H](C1)O2 | 6.6%[5.75 µM] | u | >57 | -4.4%[5.75 µM]
C=C1CC[C@@H]2[C@](C)(CC[C@@H](O)[C@]2(C)CO)[C@@H]1C/C=C1/C(=O)OC[C@H]1O | 3.3% | u | >57 | 11.5%
